Laboratory results: PubChem BioAssay (NCI)
The panel holds about 83,000 compounds, 20% with a hit somewhere; the sample as a whole holds those more often.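 How to read the values: 0–100, growth inhibition (40 = 60% inhibited); 0, no net growth; -100 to 0, cell death (-40 = 40% of starting cells died; -100 = all dead).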 The source made the active and inactive calls. The calls were made as follows: active = growth percent below 10; inactive = the rest.

What follows are molecules tested on HL-60(TB) leukemia (assay: NCI-60 one-dose screen, 48 h (100 = growth as untreated, 0 = no growth, -100 = all killed)). Settings: 10 µM unless noted.

Structure (SMILES)	growth
COc1cc2ncnc(Nc3ccc(S(=O)(=O)Nc4cc(C)on4)cc3)c2cc1OCCCN1CCOCC1	101% (inactive)
O=C(c1ccc(N2CCOCC2)cc1[N+](=O)[O-])N1CCOCC1	133% (inactive)
O=c1[nH]c(=S)[nH]c(O)c1/C=C1\C=Nc2ccccc21	90.4% (inactive)
CCCCCCNC(=O)Oc1ccc(/C(=C(\C)c2ccc(OC)cc2)c2ccc(OCCN3CCCCC3)cc2)cc1	46.3% (inactive)
O[C@H]1CO[C@H]2[C@@H]1OC[C@@H]2Oc1ccc(Nc2ccnc(Nc3ccc(O[C@H]4CO[C@H]5[C@@H]4OC[C@@H]5O)c(Cl)c3)n2)cc1Cl	-7.8% (active)
CCCCCCCCCCCCCC1=NCC[N+]1(CCO)Cc1ccccc1 (stereo unspecified)	-63.8% (active)
